Here are results for 36 compounds from PubChem BioAssay AID720690 (Broad Institute, 2013).

Results with a measured potency or affinity are listed apart. Calls of active or inactive are those of the source.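 The calls were made as follows: active = every repeat run showing a signal drop whose fitted half-maximal concentration is at most twice the top tested concentration; inconclusive = repeat runs disagree, or flat partial drop, or poor fit; inactive = the rest.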

The test can be described thus: general mammalian cell viability loss – activator set, cherry-pick, cytotoxicity control for miR-122 modulator project, dose response (AID 720690). Particulars: HEK293T viability, CellTiter-Glo luminescence, 48 h; series mostly up to 26 µM. (Cellular ATP, detected with luciferase, serves as a proxy for viable cell number.)
`O=C(c1ccco1)N1CCN(C2CC(=O)N(c3ccccc3)C2=O)CC1` (stereo unspecified): the result was inactive.

As for `COC(=O)C[C@H]1CC[C@@H]2[C@@H](COc3ccc(NC(=O)c4cnccn4)cc3C(=O)N2C)O1`, the compound was classed as inactive.

As to `CCC(=O)N1[C@H](CO)[C@@H](c2ccccc2)[C@@H]1CN(C)C(=O)CN1CCOCC1`, the call was inactive.

As for `CCNC(=O)C[C@@H]1CC[C@@H]2[C@@H](COc3ccc(NC(=O)c4ccccc4)cc3C(=O)N2C)O1`, the result was inactive.

Take `COc1ccc2[nH]c(C(=O)O)c(NS(=O)(=O)c3ccc(Cl)s3)c2c1`: the call was inactive.

For `CCC(=O)N1[C@@H](CO)[C@@H](c2ccccc2)[C@@H]1CN(C(C)C)S(C)(=O)=O`, the result was inactive.

For `CNC(=O)C[C@H]1CC[C@H]2[C@H](COc3ccc(NC(=O)c4cccc(OC)c4)cc3C(=O)N2C)O1`, the compound was called inactive.

In the case of `Cc1onc(-c2ccccc2)c1C(=O)NCc1ccccn1`, the compound was classed as inactive.

As for `CC(=O)N(C)C[C@H]1Oc2cc(/C=C/c3ccccc3)ccc2S(=O)(=O)N([C@@H](C)CO)C[C@H]1C`, the call was inactive.

For `COc1ccc(S(=O)(=O)Nc2cc(C)cc(C)n2)c2ccccc12`, the outcome was inactive.

Take `CCN(C[C@H]1N[C@H](CO)[C@H]1c1ccc(-c2ccc(F)cc2)cc1)C(=O)COC`: the compound was classed as inactive.

Consider `CCCCN1C=C(C(=O)OC)C(c2ccccc2C(F)(F)F)C(C(=O)OC)=C1`, for which the result was inactive.

Turning to `C[C@@H]1CN([C@@H](C)CO)S(=O)(=O)c2ccc(-c3ccccc3)cc2O[C@@H]1CN(C)C(=O)c1ccc2c(c1)OCO2`, the result was inactive.

Consider `COC(=O)c1c(N)nc(C)n1-c1ccc(OC)cc1`, for which the outcome was inactive.

`COCC(=O)N(C)C[C@H]1Oc2cc(-c3ccccc3F)ccc2S(=O)(=O)N([C@@H](C)CO)C[C@H]1C`: the compound was classed as inactive.

Consider `CCC(=O)N1[C@@H](CO)[C@H](c2ccccc2)[C@@H]1CN(C(C)C)S(C)(=O)=O`, for which the outcome was inactive.

`COc1ccc(S(=O)(=O)Nc2cccc3c2O[C@H](CN(C)CC2CCCCC2)[C@@H](C)CN([C@H](C)CO)C3=O)cc1`: the call was inactive.

For the compound `C/C=C/c1ccc([C@@H]2[C@@H](CNC(=O)c3ccncc3)N(C(=O)CC)[C@H]2CO)cc1`, the compound was called inactive.

For the compound `CNC(=O)c1nc(C)n(-c2cc(Cl)cc(Cl)c2)n1`, the compound was called inactive.

For `COCC(=O)N(C)C[C@H]1Oc2cc(C#Cc3cccnc3)ccc2S(=O)(=O)N([C@H](C)CO)C[C@H]1C`, the compound was called inactive.

`CN1C(=O)c2cc(NC(=O)c3cccs3)ccc2OC[C@H]2O[C@H](CC(=O)NCCN3CCCCC3)CC[C@@H]21`: the outcome was inactive.

For `COc1ccc(C(O)(CC(C)C)C(CN2CCOCC2)c2ccccc2)cc1` (stereo unspecified), the call was inactive.

For `CCC(=O)N1[C@H](CO)[C@@H](c2ccccc2)[C@@H]1CN(CC)C(=O)c1cccc(F)c1`, the outcome was inactive.

Turning to `COc1cc(-c2nnc3sc(C4CCCCC4)nn23)cc(OC)c1OC`, the outcome was inactive.

Regarding `O=C(C1CCOCC1)N1C[C@H]2[C@@H](c3ccccc31)[C@@H](CO)N2Cc1ccccc1`, the outcome was inactive.

For the compound `C[C@@H]1CCCCO[C@H](CN(C)CC2CCCCC2)[C@H](C)CN([C@H](C)CO)C(=O)c2cc(NC(=O)Nc3ccc4c(c3)OCO4)ccc2O1`, the compound was classed as inactive.

On to `C/C=C/c1ccc([C@@H]2[C@@H](CO)N(C(C)=O)[C@@H]2CN(CC)C(=O)CN(C)C)cc1`, for which the outcome was inactive.

For the compound `O=C(c1cccnc1)N1C[C@H]2[C@@H](c3ccccc31)[C@H](CO)N2C(=O)Nc1ccccc1`, the compound was called inactive.

Take `CO[C@@H]1CN(C)C(=O)c2cc(NC(=O)c3cccc(Oc4ccccc4)c3)ccc2OC[C@H](C)NC[C@@H]1C`: the call was inactive.

For the compound `CN1C(=O)c2cc(NC(=O)C3CC3)ccc2OC[C@@H]2O[C@H](CC(=O)NCCN3CCCC3)CC[C@H]21`, the compound was called inactive.

As to `COc1ccc(CN2CCN(Cc3cccn3-c3ncccn3)CC2CCO)c(C)c1C` (stereo unspecified), the compound was classed as inactive.

On to `C[C@H]1CCCCO[C@@H](CN(C)CC2CCCCC2)[C@@H](C)CN([C@@H](C)CO)C(=O)c2cc(NC(=O)Nc3cccc4ccccc34)ccc2O1`, for which the compound was classed as inactive.

For the compound `NC(=O)c1cn(-c2ccccc2)nc1-c1cc2ccccc2oc1=O`, the call was inactive.

With `COCC(=O)N1C[C@H]2[C@@H](c3ccccc31)[C@H](CO)N2C(=O)Nc1ccccc1Cl`, the outcome was inactive.

Turning to `CO[C@H]1CN(C)C(=O)c2cc(NC(=O)c3ccccc3F)ccc2OC[C@@H](C)N(C)C[C@@H]1C`, the result was inactive.

Consider `C[C@H](CO)N1C[C@H](C)[C@@H](CN(C)Cc2ccc(-c3ccccc3)cc2)Oc2ncc(C#CCN(C)C)cc2C1=O`, for which the compound was called inactive.
